Vaccinia mCherry: vaccinia inhibition (mCherry reporter) | Vaccinia virus mCherry reporter infection, fluorescence | Potency, µM (doses to about 36.5 µM), for inactives: at the highest dose activity change, negative = inhibition, usual class: inhibitors | actives 0.63% (n = 310,000); calls by dose curve; tested in A549 cells; further: potency means the concentration at half of the fitted maximal effect; nearly all actives have a fitted effect of over 35% in size
TbPYK inhibitor: blocks Trypanosoma brucei pyruvate kinase; AID 624173; TbPYK enzyme, Kinase-Glo Plus ATP luminescence, 45 min; Potency, µM (titrated, usually from 76.8 µM), inactives show at the top dose activity, negative = inhibition, usual class: inhibitors; actives 0.12% (n = 410,000); further: potency means the concentration at half of the fitted maximal effect; nearly all actives have a fitted effect of over 50% in size
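ADP (130 uM final) triggers the TbPYK reaction after compound addition; incubation is 45 min at room temperature. Kinase-Glo Plus is then added and luminescence imaged. Normalized data are fitted to concentration-effect curves.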
HCMV antiviral: blocks human cytomegalovirus replication; HFF cells, HCMV-luciferase reporter, 72 h; active compounds read low; activity change, negative = inhibition, % at 57.5 µM; actives 4.5% (n = 410,000); in the data active means activity change below about -60%; inconclusive means no clear call, values can overlap the other calls; inactive means above about -39%
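Screen run at 2 compound doses on HFFs infected with reporter HCMV, MOI 1 PFU/cell. Luciferase activity from cell lysates at 72 h post infection gave inhibition relative to buffer-only and Salinomycin wells.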
LmPK inhibitor: LmPK (Leishmania mexicana) enzyme inhibition | Q27686 | purified LmPK, Kinase-Glo ATP luminescence, 1 h | actives 0.37% (n = 290,000) | AID 1721 | Potency, µM (top dose mostly 57.5 µM), for inactives: at the top dose activity change, negative = inhibition, actives largely listed as inhibitors; further: potency means the concentration at half of the fitted maximal effect
Target sequence (Q27686 whole entry, looked up): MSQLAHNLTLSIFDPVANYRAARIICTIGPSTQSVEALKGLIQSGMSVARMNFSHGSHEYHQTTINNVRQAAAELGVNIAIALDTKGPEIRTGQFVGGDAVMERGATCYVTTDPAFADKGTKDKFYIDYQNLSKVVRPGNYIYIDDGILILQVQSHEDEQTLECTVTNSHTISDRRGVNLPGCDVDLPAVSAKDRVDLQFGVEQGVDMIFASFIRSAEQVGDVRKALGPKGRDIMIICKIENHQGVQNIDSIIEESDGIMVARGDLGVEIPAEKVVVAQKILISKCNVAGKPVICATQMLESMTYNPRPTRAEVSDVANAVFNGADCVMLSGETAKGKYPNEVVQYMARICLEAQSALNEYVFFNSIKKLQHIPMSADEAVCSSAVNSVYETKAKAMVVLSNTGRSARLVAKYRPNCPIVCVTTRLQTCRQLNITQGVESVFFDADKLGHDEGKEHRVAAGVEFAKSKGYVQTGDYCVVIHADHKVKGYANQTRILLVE
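Purified LmPK (0.1 nM) converted ADP (0.1 mM) to ATP with PEP (0.5 mM) in imidazole buffer pH 7.2 with KCl and MgCl2, 1 h at room temperature. ATP was read by Kinase-Glo luminescence; data normalized to uninhibited and no-enzyme controls.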
Vaccinia Venus: vaccinia inhibition (Venus reporter) | Vaccinia virus Venus reporter expression, fluorescence | Potency, µM (titrated, usually from 36.5 µM), without a hit: at the top dose activity change, negative = inhibition, actives largely listed as inhibitors | actives 0.46% (n = 330,000) | AID 720580; calls by dose curve; tested in A549 cells; further: potency means the concentration at half of the fitted maximal effect; nearly all actives have a fitted effect of over 30% in size
Starred values were filed as active, the others as inactive; i = inactive; ? = inconclusive; . = not tested or not shown; ! = a repeat was not active; [ ] = another dose, or the depositor's remark. A selection: hits, their analogues and other compounds. The true share with any hit is near 5%. Unless noted, the call rests on the fitted dose curve; in most records, active means well fitted curve in the direction sought with a large enough effect; inconclusive means small, poorly fitted or top-dose-only effect, or another doubt; inactive means no such curve, though single readings can be large; an effect the other way counts as inactive or inconclusive. On the % scale 0 is the no-effect control and ±100 the full control effect.

SMILES	Vaccinia mCherry	TbPYK inhibitor	HCMV antiviral	LmPK inhibitor	Vaccinia Venus
CC(C)CC(NS(=O)(=O)c1ccccc1)C(=O)O (stereo unspecified)	.	-7.1%	-10.5	9.8%	.
COc1ccc(NC(=O)CCn2c(=S)[nH]c3ccccc3c2=O)cc1	-21.4%	-5.4%	-61.0*	-5.6%	?
N#Cc1cc2c(nc1SCC(O)CS(=O)(=O)Cc1ccc(Cl)cc1)CCCC2 (stereo unspecified)	-11.1%	0.4%	-63.6*	5.8%	-23.9%
O=C(N/N=C/c1cccc(O)c1)c1ccc2c(c1)OCCO2	.	-7.6%	157.1	-3.8%	.
CCOc1ccc(-c2cccc(NS(=O)(=O)c3cc([N+](=O)[O-])ccc3Cl)c2)nn1	10µM*	2.1%	?	.	?
CCOC(=O)c1sc(NC(=S)NC(=O)c2ccccc2)nc1C	.	-4.7%	140.9	-14.3%	.
CCc1ccc(NC(=O)C2CCN(S(=O)(=O)c3ccc4c(c3)NC(=O)C(C)S4)CC2)cc1 (stereo unspecified)	-11.3%	2.7%	-97.2*	-6.9%	-29.6%
COc1cc(C)nc(NCc2ccccc2)n1	-6.1%	3.8%	-16.3	1.8%	4.4%
CCOC(=O)COc1ccc(/C=C(\C#N)c2nc3ccc(C)cc3[nH]2)cc1OC	?	-14.2%	-104.7*	.	?
COc1cc2c(cc1OC)C(C(=O)NCc1ccco1)C(c1cccs1)N(C)C2=O (stereo unspecified)	.	0.8%	?	0.5%	.
Cc1cc(C)n(CCN(C)Cc2nc(Cc3ccccc3F)no2)n1	-1.3%	-1.1%	-22.7	28.2µM*	8.7%
O=[N+]([O-])c1ccc(NC(=S)NCc2ccc(F)cc2)cc1	?	-9.4%	-98.7*	0.6%	?
Cc1ccc(C(C)C)c(OCC(=O)NNC(=O)Nc2ccccc2)c1	-14.8%	0.6%	-67.4*	.	-7.6%
CCCn1c2ccccc2c2cnn(CC(=O)NC(CCSC)C(=O)OC)c(=O)c21 (stereo unspecified)	-6.0%	1.4%	14.4	.	0.0%
COCCn1c(=O)[nH]c2cc(C(=O)OC)ccc2c1=O	.	3.7%	-7.3	-0.2%	.
COc1ccccc1NC(=O)CS(=O)(=O)c1cn(CC(=O)N(C(C)C)C(C)C)c2ccccc12	-16.0%	-16.2%	2.0	.	-8.2%
Cn1c(O)c(/C=C2\N=c3ccccc3=C2CCNC(=S)NC2CC2)c(=O)n(C)c1=O	i	?	16.5	7.4%	6.7%
COc1ccccc1/C=N/Nc1cc(C)nc2ccc(C)cc12	?	-3.4%	26.8	-5.1%	3.8%
O=C1CN(C(=O)COc2cccc(F)c2)c2ccccc2N1	.	.	?	0.6%	.
CCn1c(C(=O)N2CCCC(C(=O)NCCc3ccc(C)cc3)C2)cc2sccc21 (stereo unspecified)	?	35.5µM*	?	0.7%	?
COCCNC(=S)NCc1ccc2[nH]c3c(c2c1)CCCC3	i	-5.5%	-72.6*	-0.3%[11.5 µM]	7.4%
Nc1c(C(=O)NC2CCCC2)c2nc3ccccc3nc2n1/N=C/c1cccnc1	3.5%	4.4%	-10.4	.	-13.0%
Cc1cc2cc(CNC(=S)Nc3ccc(OC(F)(F)F)cc3)ccc2[nH]1	-21.5%	0.6%	-75.1*	3.2%	-21.9%
Cc1ccc2c(c1)nnn2C1CCN(CC(=O)N(c2ccccc2)c2ccccc2)CC1	.	3.0%	-69.9*	7.7%	.
O=C(Nc1ncccn1)c1cccc(F)c1	.	0.0%	-75.6*	-15.1%	.
SMILES	Vaccinia mCherry	TbPYK inhibitor	HCMV antiviral	LmPK inhibitor	Vaccinia Venus
CCCCN1C[C@H](C)[C@@H](CC(=O)Nc2ccccc2)C1=O	i	-9.8%	-14.9	.	-19.0%
Cc1ccc(NC(=O)c2ccc(OCc3c(C)noc3C)cc2)nc1	.	-2.1%	?	.	.
NC(=O)C1Cc2ccccc2CN1C(=O)c1cc(C2CC2)nn1-c1ccccc1 (stereo unspecified)	.	7.9%	-76.9*	.	.
Cc1ccc(C2c3[nH]c4ccccc4c3CCN2C(=O)c2ccc(N(C)C)cc2)cc1 (stereo unspecified)	-17.9%	2.1%	64.0	.	-10.0%
Cc1ccc(NC(=O)c2cc3c(-c4ccccc4)nn(-c4ccccc4)c3s2)cc1	-6.6%	0.3%	-5.8	.	-3.3%
COc1cc(CNc2nc3c(C)cc(C)cc3s2)ccc1O	-27.4%	-11.3%	23.0	1.1%	-15.4%
O=S(=O)(c1ccc(-c2csc(=Nc3ccc(OC(F)(F)Cl)cc3)n2CCCO)cc1)N1CCCC1	?	-6.2%	-100.4*	.	?
Cc1ccc(S(=O)(=O)N2CCC(C(=O)OCC(=O)N(C)Cc3ccccc3)CC2)cc1C	-6.8%	0.1%	-14.7	.	-6.6%
COc1ccc2nc(C)cc(N/N=C/c3ccccc3)c2c1	14.1µM*	5.9%	.	.	?
CCCCC/C(C=O)=C/c1ccccc1	.	1.3%	.	.	.
Cc1ccc(-n2c(SCC(=O)Nc3cccc(S(=O)(=O)NC4=NCCCCC4)c3)nc3ccccc3c2=O)cc1	-8.1%	-8.9%	-66.3*	0.5%	-9.4%
CC(NC(=O)c1ccc2c(c1)N(Cc1ccc(Cl)cc1)C(=O)c1ccccc1S2(=O)=O)c1ccccc1 (stereo unspecified)	8.4%	-4.4%	51.1	.	-4.4%
NC(=S)n1[nH]c(-c2ccc([N+](=O)[O-])cc2)c(N=Nc2ccc(O)cc2)c1=O	.	-11.2%	-36.2	-1.3%	.
O=C(O)c1ccc(NC(=O)c2cn(-c3ccccc3)nc2-c2ccc(Br)cc2)cc1	-6.8%[7.34 µM]	-0.2%	-63.6*!	2.1%	6.3%
Fc1ccc(NC(=S)Nc2cccc(Cl)c2)cc1	.	-3.4%	-73.1*	-2.0%	.
CC1CCC(NC(=O)c2ccc(NC(=O)CC3SC(N4CCCC4)=NC3=O)cc2)CC1 (stereo unspecified)	-8.8%	-11.1%	10.7	.	-5.1%
O=C(Nc1ccccc1C(=O)Nc1nnc(C(F)(F)F)s1)c1ccccc1	?	0.5%	-99.2*	-2.7%	?
CN(c1ccc(C(=O)Nc2cccnc2)cc1)S(=O)(=O)c1ccccc1	-9.8%	7.0%	-70.8*	-0.3%	-8.7%
CCNC(=O)CN(c1ccc(C)cc1)S(=O)(=O)c1ccccc1	-11.0%	-0.1%	-82.8*	5.9%	5.2%
CCCSc1ccccc1C(=O)N1CCN(C(=O)c2ccco2)CC1	-12.3%	-0.8%	-101.1*	-6.9%	-10.7%
CCc1ccc(NC(=O)c2ccc(F)c(S(=O)(=O)NC3CCCCCC3)c2)cc1	?	1.5%	-78.9*	.	?
c1ccc(C[C@H]2CN=C(Nc3ccccc3)N2CC2CCCCC2)cc1	-19.1%	2.2%	21.1	.	-23.6%
CCOC(=O)c1ccc(NC(=O)CSc2nnc(CCc3ccc(C)o3)n2-c2ccccc2)cc1	-29.2%	4.0%	-1.1	-1.4%	-16.9%
CCOC(=O)c1ccc(NC(=O)N2CCCCCC2)cc1	-12.8%	-0.2%	-5.0	4.1%	-5.8%

Screens: PubChem, National Center for Advancing Translational Sciences (NCATS)
